Measured values as given in PubChem BioAssay (Tox21).
Records with an inconclusive call do not appear. A call without a number means that no potency is given here. Activity calls are given as the source filed them. Calls come from the whole dose curve.

Experiment: qHTS assay for small molecule agonists of the p53 signaling pathway (AID 651631); note: nearly all actives have a fitted effect of over 15% in size
Conditions: HCT-116 p53RE-bla reporter, beta-lactamase FRET ratio, 16 h; series mostly up to 73.3 µM; activation: at the top concentration
Source text: U.S. Tox21 Program National Center for Advancing Translational Sciences [NCATS] NIH Chemical Genomics Center [NCGC] U.S. Environmental Protection Agency [EPA] National Institutes of Environmental Health Sciences [NIEHS] National Toxicology Program [NTP] U.S. Food and Drug Administration [FDA] Tox21 Assay Overview: p53, a tumor suppressor protein, is activated following cellular insult, including DNA damage and other cellular stresses. The activation of p53 regulates cell fate by inducing DNA repair, cell cycle arrest, apoptosis, or cellular senescence. The activation of p53, therefore, is a good indicator of DNA damage and other cellular stresses. The CellSensor p53RE-bla HCT-116 cell line (Invitrogen) contains a stably integrated beta-lactamase reporter gene under control of the p53 response elements. The activation of the reporter gene under culture conditions can be detected by fluorescence intensity. This cell line was used to screen the Tox21 compound library in a 1536-well plate format and to identify agonists that activate the p53 signaling pathway.
Tox21 Assay Protocol Summary: The p53RE-bla cells were dispensed at 4,000 cells/5 ul/well in 1536-well black wall/clear bottom plates using a Multidrop dispenser. After the assay plates were incubated at a 37 C/5% CO2 incubator for 5 hours, 23 nL of compounds dissolved in DMSO, positive controls or DMSO only was transferred to the assay plate by a pin tool. The plates were incubated at 37 C for 16 hours. After 1 uL of LiveBLAzerTM B/G FRET substrate was added using a Flying Reagent Dispenser, the plates were incubated at room temperature for 2 hours, and fluorescence intensity was measured by an Envision plate reader.

| Structure (SMILES) | activation | Potency |
| --- | --- | --- |
| CCCCCCCCOc1ccc(C(=O)c2ccccc2)c(O)c1 | -3.41% (inactive) | – |
| CN(C)Cc1cc(CN(C)C)c(O)c(CN(C)C)c1 | – | inactive |
| C#C[C@]1(O)CC[C@H]2[C@@H]3CCC4=CC(=O)CC[C@@H]4[C@H]3CC[C@@]21CC | – | inactive |
| C[C@]12C[C@H](O)[C@H]3[C@@H](CCC4=CC(=O)CC[C@@]43C)[C@@H]1CC[C@@H]2C(=O)CO | – | inactive |
| CN(C)C=O | -1.47% (inactive) | – |
| CCc1cc(C(N)=S)ccn1 | – | inactive |
| C[C@]12CC[C@@H]3c4ccc(O)cc4C[C@@H](CCCCCCCCCS(=O)CCCC(F)(F)C(F)(F)F)[C@H]3[C@@H]1CC[C@@H]2O (stereo not given in full) | 6.63% (inactive) | – |
| NC(=O)OCC(COC(N)=O)c1ccccc1 | – | inactive |
| COC(=O)C1CCC(C(=O)OC)CC1 (stereo not given) | – | inactive |
| CC(=O)CCC(C)C | – | inactive |
| C=CC(=O)NC(C)(C)CS(=O)(=O)O | – | inactive |
| C=C(C)C(N)=O | – | inactive |
| C=C(C)OC(C)=O | – | inactive |
| COCC(C)N (stereo not given) | – | inactive |
| CN/C(=C\[N+](=O)[O-])NCCSCc1ccc(CN(C)C)o1 | -1.27% (inactive) | – |
| CCCCOCCOCCOC(C)=O | – | inactive |
| CC(O)COc1ccccc1 (stereo not given) | – | inactive |
| O=C(O)CCCCC1CCSS1 (stereo not given) | – | inactive |
| O=C(O)Cc1cccc2ccccc12 | 4.06% (inactive) | – |
| OCCCc1ccccc1 | – | inactive |

| Structure (SMILES) | activation | Potency |
| --- | --- | --- |
| C=CCOC(=O)CC(C)C | – | inactive |
| CC(C)=CCC/C(C)=C/CO | – | inactive |
| C[C@]12C=CC(=O)C=C1CC[C@@H]1[C@@H]2C(=O)C[C@@]2(C)[C@H]1CC[C@]2(O)C(=O)CO | – | inactive |
| CCCCOCCOCCSC#N | – | inactive |
| Cc1cccc2ccccc12 | – | inactive |
| CCCCNC(=O)NS(=O)(=O)c1ccc(N)cc1 | – | inactive |
| CCCCCCCCCCCCCC(=O)OC(C)C | – | inactive |
| CC(C)Cc1ccc(C(C)C(=O)O)cc1 (stereo not given) | – | inactive |
| COc1ccc(O)cc1 | – | inactive |
| NC(=O)c1ccc([N+](=O)[O-])cc1Cl | 2.08% (inactive) | – |
| CC1=NN(c2ccccc2)C(=O)C1 | – | inactive |
| COc1cc(C=O)ccc1O | – | inactive |
| Cc1cnc(NC(=O)C2=C(O)c3ccccc3S(=O)(=O)N2C)s1 | – | inactive |
| COc1ccc(C(=O)c2ccccc2)c(O)c1 | – | inactive |
| CO[C@H]1C=CO[C@@]2(C)Oc3c(C)c(O)c4c(O)c(c(/C=N/N5CCN(C)CC5)c(O)c4c3C2=O)NC(=O)/C(C)=C\C=C[C@H](C)[C@H](O)[C@@H](C)[C@@H](O)[C@@H](C)[C@H](OC(C)=O)[C@@H]1C | – | inactive |
| CC(C)CC(C)CC(O)CC(C)C (stereo not given) | – | inactive |
| COCCOCCOC | – | inactive |
| Cc1ccc(O)c(-n2nc3ccccc3n2)c1 | – | inactive |
| COC(=O)c1ccc(C=O)cc1 | 7.03% [at 95.1 µM] (inactive) | – |
| CC(=O)Oc1ccccc1C(=O)O | – | inactive |
